Among the data in PubChem BioAssay (EPA / NIEHS) are outcome and AC50 values, retold here.

Experiment [1] in a line: ATG_Hpa5_TRANS: Attagene TRANS-FACTORIAL HepG2 Assay for human GAL4-Hpa5 Hepatocyte Transcription Factor Basal Promoter (AID 2282975; active = hit-call score of the fitted dose curve at least 0.9, where 1 is the maximum;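 note: hits are increases in reporter mRNA over DMSO baseline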). As to conditions: HepG2 Attagene GAL4-Hpa5 transcription reporter. In short, it runs like this:
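Gain-of-signal versus DMSO is fitted for reporter mRNA quantified by RT-PCR and capillary electrophoresis after 24 h exposure. This endpoint is an internal background marker in transiently transfected HepG2 cells carrying GAL4-UAS reporter units.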

Experiment [2] can be described thus: ATG_GAL4_TRANS: Attagene TRANS-FACTORIAL HepG2 Assay for GAL4 (Internal Marker) (AID 2282976; active = hit-call score of the fitted dose curve at least 0.9, where 1 is the maximum). As to conditions: HepG2 Attagene TRANS GAL4 internal marker reporter. In short, it runs like this:
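Fluorescence from capillary electrophoresis of labelled RT-PCR products quantifies reporter mRNA induction after 24 h dosing of HepG2 cells carrying transfected GAL4-UAS reporter transcription units. Vehicle DMSO serves as baseline.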

The target in experiment [3] is Glucocorticoid receptor (Homo sapiens) (UniProt P04150). Kind of experiment: ATG_GR_TRANS: Attagene TRANS-FACTORIAL HepG2 Assay for human Glucocorticoid Receptor (GR) (AID 2282978; active = hit-call score of the fitted dose curve at least 0.9, where 1 is the maximum;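 note: activators score as hits since higher reporter transcript over DMSO is fitted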). As to conditions: HepG2 Attagene TRANS GR reporter, mRNA transcription. Put shortly: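 In this trans-factorial format, exogenous NR-GAL4 chimeric proteins in transfected HepG2 cells regulate GAL4-UAS reporter transcription. After 24 h treatment, reporter mRNA induction relative to DMSO is read by RT-PCR and capillary electrophoresis.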

Experiment [4] concerns the target Hepatocyte nuclear factor 4-alpha (Homo sapiens) (UniProt P41235). Kind of experiment: ATG_HNF4a_TRANS: Attagene TRANS-FACTORIAL HepG2 Assay for human Hepatocyte Nuclear Factor 4 alpha (HNF4a) (AID 2282982; active = hit-call score of the fitted dose curve at least 0.9, where 1 is the maximum). As to conditions: HepG2 HNF4a transactivation reporter, mRNA readout. In short, it runs like this: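 Transient MRTU transfection of HepG2, 24 h dosing. Readout: reporter mRNA via RT-PCR + capillary electrophoresis, fluorescence; activity fit upward relative to DMSO control.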

Experiment [5] has as its target Nuclear receptor subfamily 4 group A member 2 (Homo sapiens) (UniProt P43354). Briefly: ATG_NURR1_TRANS: Attagene TRANS-FACTORIAL HepG2 Assay for human Nuclear Receptor Related Protein 1 (NURR1) (AID 2282985; active = hit-call score of the fitted dose curve at least 0.9, where 1 is the maximum). As to conditions: HepG2 Attagene TRANS reporter, mRNA readout. Put shortly:
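Read-out: reporter mRNA induction by RT-PCR plus capillary electrophoresis with fluorescence detection, after 24 h dosing of transfected HepG2 cells. Exogenous NR-Gal4 chimera activity drives GAL4-UAS reporter; activity fitted upward versus DMSO.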

For experiment [6], the target named is Transcriptional activator Myb (Homo sapiens) (UniProt P10242). Kind of experiment: ATG_Myb_CIS: Attagene CIS-FACTORIAL HepG2 Assay for human Myeloblastosis (Myb) Proto-Oncogene Transcription Factor (AID 2282986). To be noted: HepG2 Attagene CIS-FACTORIAL Myb reporter transcription; actives raise or lower the signal. Put shortly:
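Steps: transfect HepG2 with cis-regulated reporter units; dose with chemical for 24 h; isolate RNA, reverse-transcribe, PCR-amplify and FAM-label reporter sequences; digest with HpaI; resolve by capillary electrophoresis. Activity fitted in both directions relative to DMSO.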

For experiment [7], the target named is Nuclear respiratory factor 1 (Homo sapiens) (UniProt Q16656). Kind of experiment: ATG_NRF1_CIS: Attagene CIS-FACTORIAL HepG2 Assay for human Nuclear Respiratory Factor 1 (NRF1) Orphan Gene (AID 2282987). To be noted: HepG2 NRF1 cis-element reporter, Attagene multiplex; actives raise or lower the signal. In short, it runs like this: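 Fluorescence intensity of labelled reporter cDNA fragments, resolved by capillary electrophoresis, served as readout for NRF1 cis-element activity. Transiently transfected HepG2 cells were dosed for 24 hours; activity in either direction was fitted against DMSO negative control.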

Experiment [8] is described as follows: ATG_NFI_CIS: Attagene CIS-FACTORIAL HepG2 Assay for human Nuclear Factor I (NFI) (AID 2282989). To be noted: HepG2 cis-regulatory reporter, NFI response element transcription; actives raise or lower the signal. Put shortly: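 Reporter transcripts were measured by RT-PCR with fluorescent primer extension and capillary electrophoresis 24 h post-treatment. HepG2 cells carried transiently transfected cis-regulated reporter constructs reporting endogenous factor activity; gain or loss fitted against DMSO baseline.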

In experiment [9] the target is Myc proto-oncogene protein (Homo sapiens) (UniProt P01106). Kind of experiment: ATG_Myc_CIS: Attagene CIS-FACTORIAL HepG2 Assay for human Myelocytomatosis (Myc) Proto-Oncogene Transcription Factor (AID 2282990). To be noted: HepG2, Attagene cis-reporter transcription factor activity; actives raise or lower the signal. In short, it runs like this: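 Transiently transfected HepG2 cells bearing cis-promoter reporter units for endogenous transcription factors; 24 h exposure. Reporter mRNA measured by RT-PCR, 6-FAM primer extension, HpaI cut and capillary electrophoresis; bidirectional fit relative to DMSO.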

A short description of experiment [10]: ATG_NF_kB_CIS: Attagene CIS-FACTORIAL HepG2 Assay for human Nuclear Factor Kappa B (NF-kB) (AID 2282991). As to conditions: HepG2 Attagene cis-factorial NF-kB reporter mRNA; actives raise or lower the signal. In short, it runs like this:
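Endogenous transcription factor activity in HepG2 was captured via cis-regulated reporter constructs; after 24 h dosing, reporter mRNA was reverse-transcribed, amplified, fluorescently labelled and sized by capillary electrophoresis, with activity fitted bidirectionally relative to DMSO.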

A short description of experiment [11]: ATG_NRF2_ARE_CIS: Attagene CIS-FACTORIAL HepG2 Assay for human Nuclear Factor Erythroid 2 Related Factor 2 (NFR2) response to Antioxidant Response Elements (ARE) (AID 2282992).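 For AC50: reporter mRNA level measured by RT-PCR and capillary electrophoresis fluorescence.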 As to conditions: HepG2 Attagene ARE/NRF2 reporter, transcription factor activity; actives raise or lower the signal. In short, it runs like this:
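Fluorescence intensity of reporter-specific cDNA fragments, separated by capillary electrophoresis, reflects mRNA induction in transfected HepG2 cells at 24 h. Activity is fitted bidirectionally, DMSO serving as baseline.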

Experiment [12] in a line: ATG_Oct_MLP_CIS: Attagene CIS-FACTORIAL HepG2 Assay for human Octamer-Binding Transcription Factor (Oct) (AID 2282993). To be noted: HepG2 Attagene cis-factorial Oct reporter, mRNA; actives raise or lower the signal. Put shortly:
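Readout is reporter transcript level from RT-PCR with fluorescent primer extension and capillary electrophoresis, fitted in both directions against DMSO. Transfected HepG2 reporter units report endogenous factor activity after 24 h dosing.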

Experiment [13] concerns the target Cellular tumor antigen p53 (Homo sapiens) (UniProt P04637). Kind of experiment: ATG_p53_CIS: Attagene CIS-FACTORIAL HepG2 Assay for human p53 Transcription Factor (AID 2282994). To be noted: HepG2 p53 cis-element reporter, Attagene mRNA; actives raise or lower the signal. In short, it runs like this:
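Transiently transfected HepG2 (multiple cis reporter transcription units); exposure 24 h; reporter RNA via RT-PCR, 6-FAM extension, 2 h HpaI digest at 37 C, CE detection; DMSO baseline.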

The nature of experiment [14]: BSK_3C_TissueFactor: BioMAP Diversity Plus: 3C Assay for Tissue Factor Biomarker Activity (AID 2282997). As to conditions: BioMAP 3C HUVEC, tissue factor biomarker readout; actives raise or lower the signal. Put shortly:
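Cells used were primary human umbilical vein endothelial cells. They were dosed with chemical, and after 24 h Tissue Factor was quantified by ELISA. Curves were fitted bidirectionally with DMSO as baseline.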

Experiment [15] can be described thus: BSK_3C_uPAR: BioMAP Diversity Plus: 3C Assay for Urokinase-type plasminogen activator receptor (uPAR) Biomarker Activity (AID 2282998). As to conditions: BioMAP 3C HUVEC, uPAR biomarker ELISA; actives raise or lower the signal. In short, it runs like this: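 Cell-surface uPAR on HUVEC (3C system) read by ELISA at 24 h post-treatment, with DMSO as baseline and fitting in both directions. Parallel cultures stained with SRB to flag overt cytotoxicity.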
On the technique in general: In an ELISA, binding on a coated surface is turned into a signal by an enzyme label.

A short description of experiment [16]: BSK_3C_VCAM1: BioMAP Diversity Plus: 3C Assay for Vascular cell adhesion molecule 1 (VCAM1) Biomarker Activity (AID 2282999). To be noted: BioMAP 3C HUVEC, VCAM1 ELISA, cytokine-stimulated; actives raise or lower the signal. In short, it runs like this:
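HUVEC primary cells, 24 h compound exposure; VCAM-1 by ELISA; gain/loss of signal fitted bidirectionally vs DMSO baseline.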

For experiment [17], the target named is Bile acid receptor (Homo sapiens) (UniProt Q96RI1). Kind of experiment: ATG_FXR_TRANS: Attagene TRANS-FACTORIAL HepG2 Assay for Farnesoid X Receptor (FXR) (AID 2282979; active = hit-call score of the fitted dose curve at least 0.9, where 1 is the maximum;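 note: hits raise reporter mRNA above DMSO so AC50 marks FXR activation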). To be noted: HepG2 Attagene TRANS FXR-GAL4 reporter transcription. In short, it runs like this:
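Chimeric FXR-GAL4 activity in transiently transfected human HepG2 liver cells is scored as induction of reporter mRNA after 24 h of dosing. Detection uses RT-PCR with fluorescent labelling and capillary electrophoresis, with DMSO serving as baseline.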

In experiment [18] the target is Oxysterols receptor LXR-alpha (Homo sapiens) (UniProt Q13133). Kind of experiment: ATG_LXRa_TRANS: Attagene TRANS-FACTORIAL HepG2 Assay for human Liver X Receptor alpha (LXRa) (AID 2282980; active = hit-call score of the fitted dose curve at least 0.9, where 1 is the maximum). To be noted: HepG2 Attagene TRANS reporter, LXRa transactivation. Put shortly:
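Transient HepG2 transfectants, 24 h dosing, RT-PCR/CE mRNA reporter quantitation; gain-of-signal vs DMSO.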

Experiment [19] has as its target Oxysterols receptor LXR-beta (Homo sapiens) (UniProt P55055). Kind of experiment: ATG_LXRb_TRANS: Attagene TRANS-FACTORIAL HepG2 Assay for human Liver X Receptor beta (LXRb) (AID 2282981; active = hit-call score of the fitted dose curve at least 0.9, where 1 is the maximum). As to conditions: HepG2 Attagene TRANS GAL4-LXRb reporter, mRNA. Put shortly: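 Readout: fluorescent reporter mRNA fragments resolved by capillary electrophoresis after RT-PCR. System: transiently transfected human HepG2, exogenous LXRb-Gal4 chimera driving GAL4-UAS reporter, 24 h dosing. Activity fitted upward against DMSO baseline.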

Usually AC50 stands for the concentration at which the activity in the assay is half-maximal.

Records with an inconclusive call do not appear. The source made the active and inactive calls. Rule for the calls, unless noted: active = hit-call score of the fitted dose curve at least 0.9, where 1 is the maximum; inactive = score below 0.9.

Myc proto-oncogene protein (Homo sapiens), sequence (P01106 whole entry, looked up): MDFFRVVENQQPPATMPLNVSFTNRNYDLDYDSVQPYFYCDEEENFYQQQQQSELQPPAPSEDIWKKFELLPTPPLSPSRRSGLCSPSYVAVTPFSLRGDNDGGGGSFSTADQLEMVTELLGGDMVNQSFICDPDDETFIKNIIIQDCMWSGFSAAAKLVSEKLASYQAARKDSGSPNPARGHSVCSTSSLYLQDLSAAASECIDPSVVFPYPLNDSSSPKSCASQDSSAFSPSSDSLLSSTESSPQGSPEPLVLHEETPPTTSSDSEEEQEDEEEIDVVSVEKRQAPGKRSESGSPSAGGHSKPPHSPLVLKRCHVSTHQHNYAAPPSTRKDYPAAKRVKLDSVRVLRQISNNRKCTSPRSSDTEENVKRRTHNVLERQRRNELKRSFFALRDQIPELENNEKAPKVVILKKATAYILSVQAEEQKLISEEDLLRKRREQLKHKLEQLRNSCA
Glucocorticoid receptor (Homo sapiens), sequence (P04150 whole entry, looked up, the tested form may be a part): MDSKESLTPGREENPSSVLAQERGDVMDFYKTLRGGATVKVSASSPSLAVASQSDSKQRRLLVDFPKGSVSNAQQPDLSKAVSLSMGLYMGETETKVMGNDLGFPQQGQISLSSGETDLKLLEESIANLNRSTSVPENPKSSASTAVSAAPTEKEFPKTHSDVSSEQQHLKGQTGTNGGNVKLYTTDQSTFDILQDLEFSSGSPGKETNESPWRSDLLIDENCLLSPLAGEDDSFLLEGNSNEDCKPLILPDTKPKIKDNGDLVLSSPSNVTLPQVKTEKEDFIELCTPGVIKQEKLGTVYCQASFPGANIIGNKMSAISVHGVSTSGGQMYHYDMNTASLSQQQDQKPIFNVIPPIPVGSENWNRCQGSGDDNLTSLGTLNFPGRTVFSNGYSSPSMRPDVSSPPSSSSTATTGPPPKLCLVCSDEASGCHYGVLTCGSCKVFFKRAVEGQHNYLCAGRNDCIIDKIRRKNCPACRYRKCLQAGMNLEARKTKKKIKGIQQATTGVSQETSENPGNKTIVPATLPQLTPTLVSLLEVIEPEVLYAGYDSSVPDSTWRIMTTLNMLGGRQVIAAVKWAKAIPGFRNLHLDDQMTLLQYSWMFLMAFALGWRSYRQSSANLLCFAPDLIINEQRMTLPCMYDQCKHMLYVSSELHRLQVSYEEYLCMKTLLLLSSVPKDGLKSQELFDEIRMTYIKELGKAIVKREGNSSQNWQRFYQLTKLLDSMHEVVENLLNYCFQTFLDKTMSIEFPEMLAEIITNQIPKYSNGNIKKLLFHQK
Cellular tumor antigen p53 (Homo sapiens), sequence (P04637 whole entry, looked up): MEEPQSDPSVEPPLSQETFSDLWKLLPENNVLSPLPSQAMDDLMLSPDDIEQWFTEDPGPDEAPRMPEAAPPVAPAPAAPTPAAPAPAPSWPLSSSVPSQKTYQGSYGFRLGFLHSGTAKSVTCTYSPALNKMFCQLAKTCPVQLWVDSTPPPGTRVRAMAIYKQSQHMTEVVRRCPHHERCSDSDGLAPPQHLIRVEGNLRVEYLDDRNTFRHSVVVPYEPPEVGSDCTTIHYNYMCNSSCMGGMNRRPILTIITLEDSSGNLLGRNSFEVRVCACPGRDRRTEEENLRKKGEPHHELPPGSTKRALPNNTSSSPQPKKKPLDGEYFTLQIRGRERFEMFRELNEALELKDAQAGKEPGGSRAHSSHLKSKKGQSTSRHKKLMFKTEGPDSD
Nuclear receptor subfamily 4 group A member 2 (Homo sapiens), sequence (P43354 whole entry, looked up, the tested form may be a part): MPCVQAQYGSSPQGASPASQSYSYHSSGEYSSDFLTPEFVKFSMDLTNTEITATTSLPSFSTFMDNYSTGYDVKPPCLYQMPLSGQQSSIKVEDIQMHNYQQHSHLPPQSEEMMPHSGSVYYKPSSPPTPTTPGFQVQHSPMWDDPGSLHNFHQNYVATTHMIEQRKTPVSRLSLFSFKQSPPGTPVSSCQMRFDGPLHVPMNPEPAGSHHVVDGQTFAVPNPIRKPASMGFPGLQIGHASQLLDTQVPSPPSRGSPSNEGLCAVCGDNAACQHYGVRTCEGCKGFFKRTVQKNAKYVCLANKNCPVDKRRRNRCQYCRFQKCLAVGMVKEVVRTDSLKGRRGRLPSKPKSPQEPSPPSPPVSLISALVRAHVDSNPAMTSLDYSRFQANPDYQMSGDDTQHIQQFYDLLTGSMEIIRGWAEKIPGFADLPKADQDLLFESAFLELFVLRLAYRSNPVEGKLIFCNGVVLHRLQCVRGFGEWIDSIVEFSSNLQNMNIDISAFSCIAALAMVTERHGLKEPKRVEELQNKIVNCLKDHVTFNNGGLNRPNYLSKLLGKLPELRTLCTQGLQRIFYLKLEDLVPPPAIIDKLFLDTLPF
Bile acid receptor (Homo sapiens), sequence (Q96RI1 whole entry, looked up, the tested form may be a part): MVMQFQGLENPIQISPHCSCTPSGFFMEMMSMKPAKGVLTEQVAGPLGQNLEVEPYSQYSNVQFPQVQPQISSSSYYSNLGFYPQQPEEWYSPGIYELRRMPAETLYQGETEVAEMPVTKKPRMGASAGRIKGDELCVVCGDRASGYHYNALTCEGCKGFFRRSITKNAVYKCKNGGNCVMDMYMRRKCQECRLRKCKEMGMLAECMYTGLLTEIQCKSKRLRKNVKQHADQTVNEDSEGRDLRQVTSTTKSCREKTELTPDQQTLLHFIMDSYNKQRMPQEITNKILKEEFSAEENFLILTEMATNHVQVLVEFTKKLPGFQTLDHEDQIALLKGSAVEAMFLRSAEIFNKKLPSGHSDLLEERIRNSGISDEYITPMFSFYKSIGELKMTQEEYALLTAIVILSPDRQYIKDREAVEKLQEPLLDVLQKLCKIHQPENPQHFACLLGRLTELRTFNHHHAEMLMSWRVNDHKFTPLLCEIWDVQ
Nuclear respiratory factor 1 (Homo sapiens), sequence (Q16656 whole entry, looked up, the tested form may be a part): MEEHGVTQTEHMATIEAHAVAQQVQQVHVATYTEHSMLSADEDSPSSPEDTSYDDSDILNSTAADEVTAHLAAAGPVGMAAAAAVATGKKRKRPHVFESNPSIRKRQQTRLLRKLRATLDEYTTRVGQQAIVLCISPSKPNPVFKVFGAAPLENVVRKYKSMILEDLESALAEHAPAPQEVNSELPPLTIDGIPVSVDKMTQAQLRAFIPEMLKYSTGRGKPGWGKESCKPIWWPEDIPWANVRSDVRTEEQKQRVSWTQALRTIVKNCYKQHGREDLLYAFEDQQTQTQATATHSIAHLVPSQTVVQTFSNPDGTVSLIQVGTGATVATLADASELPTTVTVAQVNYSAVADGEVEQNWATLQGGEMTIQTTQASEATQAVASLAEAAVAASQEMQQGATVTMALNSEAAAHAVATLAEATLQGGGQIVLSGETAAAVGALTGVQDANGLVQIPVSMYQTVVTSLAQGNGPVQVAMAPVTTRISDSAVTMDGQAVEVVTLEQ
Transcriptional activator Myb (Homo sapiens), sequence (P10242 whole entry, looked up): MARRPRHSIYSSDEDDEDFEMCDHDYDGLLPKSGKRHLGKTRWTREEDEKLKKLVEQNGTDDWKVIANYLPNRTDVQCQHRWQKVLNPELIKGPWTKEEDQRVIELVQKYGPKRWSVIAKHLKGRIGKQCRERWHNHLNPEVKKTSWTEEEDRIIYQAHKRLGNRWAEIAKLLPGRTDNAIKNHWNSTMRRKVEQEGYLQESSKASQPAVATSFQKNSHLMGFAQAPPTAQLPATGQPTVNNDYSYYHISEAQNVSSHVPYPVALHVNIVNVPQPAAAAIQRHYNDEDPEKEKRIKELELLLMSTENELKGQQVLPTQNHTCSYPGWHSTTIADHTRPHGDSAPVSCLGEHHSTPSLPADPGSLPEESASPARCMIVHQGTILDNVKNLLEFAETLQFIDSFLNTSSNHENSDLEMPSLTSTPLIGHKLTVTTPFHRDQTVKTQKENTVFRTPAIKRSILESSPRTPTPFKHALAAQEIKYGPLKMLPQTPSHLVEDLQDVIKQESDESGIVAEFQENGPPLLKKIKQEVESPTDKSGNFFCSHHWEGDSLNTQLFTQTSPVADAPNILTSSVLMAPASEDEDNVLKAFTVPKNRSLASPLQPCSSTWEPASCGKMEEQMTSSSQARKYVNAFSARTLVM
Oxysterols receptor LXR-alpha (Homo sapiens), sequence (Q13133 whole entry, looked up): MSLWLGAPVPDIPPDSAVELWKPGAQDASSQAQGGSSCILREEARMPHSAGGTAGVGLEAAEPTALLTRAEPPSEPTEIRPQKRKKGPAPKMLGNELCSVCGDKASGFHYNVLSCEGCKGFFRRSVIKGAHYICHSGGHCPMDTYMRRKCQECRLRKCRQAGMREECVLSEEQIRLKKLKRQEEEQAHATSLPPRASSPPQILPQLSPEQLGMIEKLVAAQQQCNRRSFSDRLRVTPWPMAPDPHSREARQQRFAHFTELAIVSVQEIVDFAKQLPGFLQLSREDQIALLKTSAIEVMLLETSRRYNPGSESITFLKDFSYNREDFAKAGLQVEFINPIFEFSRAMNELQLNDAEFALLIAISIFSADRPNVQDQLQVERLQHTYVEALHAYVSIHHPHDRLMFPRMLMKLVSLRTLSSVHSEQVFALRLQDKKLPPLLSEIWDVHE
Oxysterols receptor LXR-beta (Homo sapiens), sequence (P55055 whole entry, looked up, the tested form may be a part): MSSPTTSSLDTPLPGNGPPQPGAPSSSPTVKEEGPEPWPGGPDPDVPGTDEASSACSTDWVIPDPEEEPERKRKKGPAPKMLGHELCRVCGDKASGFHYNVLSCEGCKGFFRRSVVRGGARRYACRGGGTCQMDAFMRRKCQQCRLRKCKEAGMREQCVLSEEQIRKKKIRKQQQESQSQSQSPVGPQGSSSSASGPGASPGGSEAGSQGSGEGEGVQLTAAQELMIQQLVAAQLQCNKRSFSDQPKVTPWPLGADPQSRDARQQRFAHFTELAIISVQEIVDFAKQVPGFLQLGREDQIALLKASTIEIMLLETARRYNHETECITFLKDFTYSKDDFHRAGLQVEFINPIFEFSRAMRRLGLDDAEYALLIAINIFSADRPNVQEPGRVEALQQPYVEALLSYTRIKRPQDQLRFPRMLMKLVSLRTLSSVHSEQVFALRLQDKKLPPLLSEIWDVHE

Take `CC1(C)C(C=C(Cl)Cl)C1C(=O)OC(C#N)c1cccc(Oc2ccccc2)c1` (stereo unspecified): the molecule was classed as inactive in experiment [1], in experiment [2], in [3], in [4], in experiment [5] and in [6]. Besides, the molecule was classed as inactive in [7], in experiment [8], in experiment [9], in [10], in experiment [12] and in experiment [13]. For the same molecule, the result in experiment [14] and in [16] was inactive. For the same molecule, the AC50 in experiment [11] was 0.723 µM (active); in experiment [15], 13.9 µM (active).

As to `CS(=O)(=O)c1ccc(C(=O)C2C(=O)CCCC2=O)c([N+](=O)[O-])c1`, the result in experiment [1], in experiment [3], in experiment [17], in experiment [18], in experiment [19] and in experiment [4] was inactive. For the same molecule, the molecule was called inactive in experiment [5], in experiment [6], in [7], in experiment [8], in experiment [9] and in [10]. In addition, the molecule was called inactive in experiment [11], in experiment [12], in experiment [13], in experiment [14], in experiment [15] and in [16].

On to `Cc1nc(N(C)C)nc(OC(=O)N(C)C)c1C`, for which the call in experiment [1], in [3], in experiment [17], in experiment [5], in experiment [6] and in [7] was inactive. For the same molecule, the molecule was classed as inactive in experiment [8], in experiment [9], in [11], in [12], in [14] and in experiment [15]. The outcome in experiment [16] was inactive.

Consider `Clc1cccc(C(Cl)(Cl)Cl)n1`, for which the molecule was called inactive in [1], in experiment [17], in experiment [18], in [19], in experiment [6] and in experiment [7]. Further, the molecule was called inactive in [8], in [9], in experiment [11], in experiment [12], in [13] and in experiment [14]. Further, the result in [15] and in [16] was inactive.
